Source: the supplement of paper PMC10849652
Of roughly 8,800 targets only a part is listed; those with a hit were picked by preference. About 0.5% of all pairs of compound and target were hits.

Tests used:
Assay in all cases: log2 fold change, soluble protein after heating vs DMSO (PISA); higher = thermal stabilisation; K562 lysate, 10 uM; active = over 0.2 and 3.5 SD of the protein, either way, in both replicates (recomputed)
lapatinib = compound: CS(=O)(=O)CCNCc1ccc(-c2ccc3ncnc(Nc4ccc(OCc5cccc(F)c5)c(Cl)c4)c3c2)o1 [lapatinib]
Method in brief: (§1)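 Log-two fold change in thermal stability relative to solvent controls is reported from duplicates. For each sample, crude K562 extract from dounce-homogenised pellets in PBS pH 7.4 with 1 mM MgCl2, at 1 mg/mL protein, was treated with 10 μM compound for 30 min. Aliquots heated for 3 min across 48°C-58°C were pooled, brought to 0.5% NP-40 at 4°C and cleared at 21,000xg for 90 min. The supernatant was quantified by TMTpro 16plex LC-MS/MS with channel sums equalised.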

pictilisib = compound: CS(=O)(=O)N1CCN(Cc2cc3nc(-c4cccc5[nH]ncc45)nc(N4CCOCC4)c3s2)CC1 [pictilisib]
Method in brief: as §1

crizotinib = compound: C[C@@H](Oc1cc(-c2cnn(C3CCNCC3)c2)cnc1N)c1c(Cl)ccc(F)c1Cl [crizotinib]
Method in brief: as §1

[1] = compound: C[C@H](C1=CC=C(C=C1)C(=O)NC2=C3C=CNC3=NC=C2)N
Method in brief: as §1

duvelisib = compound: C[C@H](Nc1ncnc2nc[nH]c12)c1cc2cccc(Cl)c2c(=O)n1-c1ccccc1 [duvelisib]
Method in brief: as §1

gandotinib = compound: Cc1cc(Nc2cc(CN3CCOCC3)c3nc(C)c(Cc4ccc(Cl)cc4F)n3n2)n[nH]1 [gandotinib]
Method in brief: as §1

tozasertib = compound: Cc1cc(Nc2cc(N3CCN(C)CC3)nc(Sc3ccc(NC(=O)C4CC4)cc3)n2)n[nH]1 [tozasertib]
Method in brief: as §1

doramapimod = compound: Cc1ccc(-n2nc(C(C)(C)C)cc2NC(=O)Nc2ccc(OCCN3CCOCC3)c3ccccc23)cc1 [doramapimod]
Method in brief: as §1

bafetinib = compound: Cc1ccc(NC(=O)c2ccc(CN3CC[C@H](N(C)C)C3)c(C(F)(F)F)c2)cc1Nc1nccc(-c2cncnc2)n1 [bafetinib]
Method in brief: as §1

[2] = compound: Cc1cccc(CC(=O)N2CCc3c2ccc(-c2cn(C)c4ncnc(N)c24)c3F)n1
Method in brief: as §1

Measured: log2 fold change

NFATC4 isoform 2 (UniProt Q14934)
inactive: lapatinib 0.039 | pictilisib 0.003 | crizotinib -0.132 | [1] -0.187 | duvelisib -0.006 | gandotinib 0.04 | tozasertib 0.084 | doramapimod 0.026 | bafetinib -0.305 | [2] 0.192

MRPL58 (UniProt Q14197)
active: [1] 0.365
inactive: lapatinib 0.035 | pictilisib -0.034 | crizotinib -0.063 | duvelisib -0.034 | gandotinib -0.009 | tozasertib 0.045 | doramapimod -0.026 | bafetinib -0.03 | [2] -0.119

MRPS12 (UniProt O15235)
inactive: lapatinib 0.006 | pictilisib -0.024 | crizotinib -0.019 | [1] 0.003 | duvelisib -0.022 | gandotinib -0.022 | tozasertib 0.048 | doramapimod 0.03 | bafetinib 0.036 | [2] -0.003

MRPS18A isoform 2 (UniProt Q9NVS2)
inactive: lapatinib 0.005 | pictilisib -0.046 | crizotinib -0.02 | [1] 0.262 | duvelisib -0.133 | gandotinib -0.164 | tozasertib 0.043 | doramapimod -0.005 | bafetinib 0 | [2] -0.226

NOSIP (UniProt Q9Y314)
Sequence of UniProt Q9Y314 (Q9Y314 whole entry, looked up): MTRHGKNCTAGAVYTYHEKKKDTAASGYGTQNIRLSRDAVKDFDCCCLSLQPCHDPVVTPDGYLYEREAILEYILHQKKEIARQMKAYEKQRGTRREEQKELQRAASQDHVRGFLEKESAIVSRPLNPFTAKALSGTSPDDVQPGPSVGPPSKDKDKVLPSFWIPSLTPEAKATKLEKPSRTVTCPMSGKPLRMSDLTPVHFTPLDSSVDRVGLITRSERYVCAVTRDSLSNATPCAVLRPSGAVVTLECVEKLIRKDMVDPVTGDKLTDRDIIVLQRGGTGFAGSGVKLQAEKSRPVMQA
inactive: lapatinib -0.03 | pictilisib -0.042 | crizotinib -0.026 | [1] 0.02 | duvelisib -0.004 | gandotinib 0.017 | tozasertib -0.053 | doramapimod 0.013 | bafetinib -0.003 | [2] 0.038

NUP160 (UniProt Q12769)
inactive: lapatinib 0.004 | pictilisib -0.046 | crizotinib -0.028 | [1] 0.003 | duvelisib -0.007 | gandotinib -0.102 | tozasertib 0.015 | doramapimod 0.032 | bafetinib -0.059 | [2] -0.007

NNMT (UniProt P40261)
inactive: lapatinib -0.017 | pictilisib 0.037 | crizotinib -0.065 | [1] -0.072 | duvelisib 0.066 | gandotinib 0.015 | tozasertib 0 | doramapimod 0.013 | bafetinib -0.066 | [2] -0.001

NCOR2 (UniProt C9J0Q5)
inactive: lapatinib 0.063 | pictilisib -0.028 | crizotinib 0.116 | [1] 0.018 | duvelisib -0.014 | gandotinib -0.055 | tozasertib 0.011 | doramapimod -0.052 | bafetinib 0.079 | [2] -0.07

PAK4 (UniProt O96013)
inactive: lapatinib -0.147 | pictilisib 0.139 | crizotinib 0.037 | [1] 0.163 | duvelisib 0.05 | tozasertib 0.18 | doramapimod -0.236 | bafetinib -0.011 | [2] -0.12
active: gandotinib 0.709

NGLY1 (UniProt Q96IV0)
inactive: lapatinib -0.017 | pictilisib -0.002 | crizotinib -0.058 | [1] 0.038 | duvelisib -0.001 | gandotinib -0.053 | tozasertib -0.025 | doramapimod -0.013 | bafetinib -0.048 | [2] 0.04

NDUFA4 (UniProt O00483)
inactive: lapatinib 0.124 | pictilisib 0.017 | crizotinib 0.02 | [1] 0.009 | duvelisib 0.059 | tozasertib -0.01 | doramapimod 0.02 | bafetinib 0 | [2] -0.026
active: gandotinib -0.294

NELFA (UniProt Q9H3P2)
Sequence of UniProt Q9H3P2 (Q9H3P2 whole entry, looked up): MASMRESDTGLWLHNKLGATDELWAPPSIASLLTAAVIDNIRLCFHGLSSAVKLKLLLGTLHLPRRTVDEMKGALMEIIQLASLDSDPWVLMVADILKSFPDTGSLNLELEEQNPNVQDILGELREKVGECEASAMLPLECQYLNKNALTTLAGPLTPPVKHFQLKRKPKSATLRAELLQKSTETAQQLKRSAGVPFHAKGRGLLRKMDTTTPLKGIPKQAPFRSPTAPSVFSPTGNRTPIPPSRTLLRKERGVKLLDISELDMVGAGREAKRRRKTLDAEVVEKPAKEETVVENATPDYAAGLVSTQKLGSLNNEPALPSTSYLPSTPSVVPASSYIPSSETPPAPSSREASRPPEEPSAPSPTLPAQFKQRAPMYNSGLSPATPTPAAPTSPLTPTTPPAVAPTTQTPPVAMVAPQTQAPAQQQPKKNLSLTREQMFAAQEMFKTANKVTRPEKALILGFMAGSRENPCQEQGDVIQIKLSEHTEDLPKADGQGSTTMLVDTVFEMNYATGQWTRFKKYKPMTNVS
inactive: lapatinib -0.031 | pictilisib 0.021 | crizotinib 0.018 | [1] 0.06 | duvelisib -0.018 | gandotinib -0.079 | tozasertib 0.048 | doramapimod 0.022 | bafetinib -0.048 | [2] -0.003

NR2C2 isoform 2 (UniProt P49116)
Sequence of UniProt P49116 (P49116 whole entry, looked up): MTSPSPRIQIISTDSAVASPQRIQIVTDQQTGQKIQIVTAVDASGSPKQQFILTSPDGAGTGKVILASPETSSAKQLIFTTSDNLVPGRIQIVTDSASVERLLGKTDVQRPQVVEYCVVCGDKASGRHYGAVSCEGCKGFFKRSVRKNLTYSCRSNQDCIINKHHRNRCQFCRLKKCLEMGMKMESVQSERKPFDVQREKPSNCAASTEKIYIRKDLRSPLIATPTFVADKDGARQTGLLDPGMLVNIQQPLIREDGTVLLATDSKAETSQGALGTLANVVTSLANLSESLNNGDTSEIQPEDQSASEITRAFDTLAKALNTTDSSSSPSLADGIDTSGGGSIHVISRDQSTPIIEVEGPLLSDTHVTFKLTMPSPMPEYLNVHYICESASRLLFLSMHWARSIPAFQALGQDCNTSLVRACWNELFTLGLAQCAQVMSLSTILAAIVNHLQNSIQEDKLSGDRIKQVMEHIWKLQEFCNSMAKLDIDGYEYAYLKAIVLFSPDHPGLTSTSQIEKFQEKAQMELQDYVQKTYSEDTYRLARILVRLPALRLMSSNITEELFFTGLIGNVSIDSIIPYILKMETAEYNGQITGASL
inactive: lapatinib -0.014 | pictilisib -0.025 | crizotinib -0.004 | [1] 0.064 | duvelisib -0.014 | gandotinib -0.079 | tozasertib -0.005 | doramapimod -0.004 | bafetinib 0.145 | [2] -0.025

ORC2 (UniProt Q13416)
inactive: lapatinib 0.016 | pictilisib -0.049 | crizotinib -0.074 | [1] 0.063 | duvelisib -0.068 | gandotinib -0.087 | tozasertib -0.017 | doramapimod -0.007 | bafetinib -0.034 | [2] 0.011

ORC5 (UniProt O43913)
Sequence of UniProt O43913 (O43913 whole entry, looked up): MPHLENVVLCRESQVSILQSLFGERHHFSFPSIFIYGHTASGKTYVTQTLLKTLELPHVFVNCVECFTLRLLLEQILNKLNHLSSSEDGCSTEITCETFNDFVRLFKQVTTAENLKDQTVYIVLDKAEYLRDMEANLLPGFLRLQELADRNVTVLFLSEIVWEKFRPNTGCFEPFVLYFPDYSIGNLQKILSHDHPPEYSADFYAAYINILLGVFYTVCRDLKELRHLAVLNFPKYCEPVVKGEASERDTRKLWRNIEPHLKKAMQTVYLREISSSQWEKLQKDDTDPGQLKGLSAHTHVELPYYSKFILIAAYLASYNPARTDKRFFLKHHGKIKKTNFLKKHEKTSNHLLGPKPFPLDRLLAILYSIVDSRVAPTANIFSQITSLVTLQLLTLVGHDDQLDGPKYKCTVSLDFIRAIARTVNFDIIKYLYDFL
inactive: lapatinib -0.014 | pictilisib -0.049 | crizotinib -0.137 | [1] -0.009 | duvelisib -0.016 | gandotinib -0.113 | tozasertib -0.023 | doramapimod 0.027 | bafetinib -0.069 | [2] 0.045

NIFK (UniProt Q9BYG3)
Sequence of UniProt Q9BYG3 (Q9BYG3 whole entry, looked up): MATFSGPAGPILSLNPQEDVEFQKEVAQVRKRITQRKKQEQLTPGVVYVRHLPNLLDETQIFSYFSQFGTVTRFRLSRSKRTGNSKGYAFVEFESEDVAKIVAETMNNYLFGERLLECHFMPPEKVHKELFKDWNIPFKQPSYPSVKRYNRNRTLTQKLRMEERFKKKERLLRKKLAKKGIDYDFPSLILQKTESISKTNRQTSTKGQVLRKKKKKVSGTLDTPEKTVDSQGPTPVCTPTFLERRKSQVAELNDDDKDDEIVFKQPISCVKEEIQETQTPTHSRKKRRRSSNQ
inactive: lapatinib -0.004 | pictilisib -0.019 | crizotinib -0.033 | [1] -0.027 | duvelisib 0.009 | gandotinib 0 | tozasertib 0.036 | doramapimod -0.009 | bafetinib -0.026 | [2] 0.064

NUP188 (UniProt Q5SRE5)
inactive: lapatinib -0.063 | pictilisib -0.04 | crizotinib -0.05 | [1] -0.024 | duvelisib 0.004 | gandotinib -0.127 | tozasertib -0.012 | doramapimod -0.034 | bafetinib -0.031 | [2] 0.039

MTA1 (UniProt Q13330)
inactive: lapatinib -0.002 | pictilisib 0 | crizotinib -0.008 | [1] 0.001 | duvelisib -0.059 | gandotinib -0.067 | tozasertib -0.002 | doramapimod -0.009 | bafetinib 0.023 | [2] 0.017

ORC3 isoform 2 (UniProt Q9UBD5)
inactive: lapatinib -0.014 | pictilisib -0.011 | crizotinib -0.119 | [1] -0.008 | duvelisib -0.025 | gandotinib -0.097 | tozasertib -0.024 | doramapimod -0.009 | bafetinib -0.046 | [2] 0.001

NFATC1 (UniProt O95644)
Sequence of UniProt O95644 (O95644 whole entry, looked up): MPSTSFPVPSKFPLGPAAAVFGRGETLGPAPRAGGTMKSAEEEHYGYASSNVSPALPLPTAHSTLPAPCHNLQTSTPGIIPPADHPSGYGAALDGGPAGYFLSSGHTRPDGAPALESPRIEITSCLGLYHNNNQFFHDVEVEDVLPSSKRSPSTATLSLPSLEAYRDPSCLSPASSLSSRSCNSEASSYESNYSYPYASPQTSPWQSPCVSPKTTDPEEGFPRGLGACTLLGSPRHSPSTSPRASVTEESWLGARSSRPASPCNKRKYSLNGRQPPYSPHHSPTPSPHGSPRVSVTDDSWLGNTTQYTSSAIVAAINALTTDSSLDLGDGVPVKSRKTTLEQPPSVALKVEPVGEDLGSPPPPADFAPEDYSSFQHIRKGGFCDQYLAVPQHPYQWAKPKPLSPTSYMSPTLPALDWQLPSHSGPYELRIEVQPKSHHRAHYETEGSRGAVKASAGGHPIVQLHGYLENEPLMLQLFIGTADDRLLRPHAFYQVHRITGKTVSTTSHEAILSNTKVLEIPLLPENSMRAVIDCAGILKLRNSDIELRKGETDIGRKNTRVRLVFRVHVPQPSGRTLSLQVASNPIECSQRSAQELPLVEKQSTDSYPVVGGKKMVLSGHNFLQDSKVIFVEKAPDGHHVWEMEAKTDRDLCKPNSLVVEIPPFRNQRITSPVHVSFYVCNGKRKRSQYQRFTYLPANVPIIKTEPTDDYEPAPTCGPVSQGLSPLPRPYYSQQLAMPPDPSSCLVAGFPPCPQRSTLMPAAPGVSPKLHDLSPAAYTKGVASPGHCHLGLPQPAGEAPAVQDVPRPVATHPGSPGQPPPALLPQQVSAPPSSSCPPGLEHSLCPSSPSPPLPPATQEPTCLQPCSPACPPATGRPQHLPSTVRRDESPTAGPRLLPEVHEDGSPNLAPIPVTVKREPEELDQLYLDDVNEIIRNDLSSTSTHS
inactive: lapatinib -0.003 | pictilisib -0.088 | crizotinib -0.111 | [1] -0.136 | duvelisib 0.007 | gandotinib 0.132 | tozasertib -0.002 | doramapimod 0.017 | bafetinib -0.043 | [2] 0.179

NCOR1 (UniProt O75376)
inactive: lapatinib 0.046 | pictilisib -0.028 | crizotinib 0.018 | [1] 0.031 | duvelisib -0.022 | gandotinib -0.03 | tozasertib -0.009 | doramapimod -0.034 | bafetinib -0.028 | [2] 0.006

NCAPH (UniProt Q15003)
inactive: lapatinib -0.012 | pictilisib 0.005 | crizotinib -0.019 | [1] -0.015 | duvelisib 0.046 | gandotinib -0.101 | tozasertib 0 | doramapimod 0.036 | bafetinib -0.013 | [2] 0.028

NFIC (UniProt P08651)
Sequence of UniProt P08651 (P08651 whole entry, looked up): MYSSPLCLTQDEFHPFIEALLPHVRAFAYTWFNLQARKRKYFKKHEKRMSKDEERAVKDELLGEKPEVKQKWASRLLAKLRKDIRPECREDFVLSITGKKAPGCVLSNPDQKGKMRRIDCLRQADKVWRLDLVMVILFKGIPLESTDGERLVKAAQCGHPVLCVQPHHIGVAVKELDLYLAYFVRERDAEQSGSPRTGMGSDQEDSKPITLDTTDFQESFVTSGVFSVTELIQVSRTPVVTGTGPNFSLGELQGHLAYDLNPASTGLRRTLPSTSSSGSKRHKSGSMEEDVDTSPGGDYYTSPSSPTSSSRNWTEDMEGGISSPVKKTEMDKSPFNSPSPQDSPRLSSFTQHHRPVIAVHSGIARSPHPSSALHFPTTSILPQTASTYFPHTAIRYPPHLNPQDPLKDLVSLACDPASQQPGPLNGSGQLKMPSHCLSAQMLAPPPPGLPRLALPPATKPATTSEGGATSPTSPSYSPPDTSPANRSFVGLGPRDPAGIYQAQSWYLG
inactive: lapatinib -0.004 | pictilisib 0.109 | crizotinib 0.007 | [1] -0.361 | duvelisib -0.002 | gandotinib 0.237 | tozasertib 0.035 | doramapimod 0.139 | bafetinib -0.038 | [2] 0.003

NPLOC4 isoform 2 (UniProt Q8TAT6)
inactive: lapatinib 0.022 | pictilisib 0.003 | crizotinib -0.023 | [1] -0.087 | duvelisib 0.01 | gandotinib 0.046 | tozasertib -0.003 | doramapimod 0.056 | bafetinib -0.019 | [2] 0.007

NEK9 (UniProt Q8TD19)
Sequence of UniProt Q8TD19 (Q8TD19 whole entry, looked up): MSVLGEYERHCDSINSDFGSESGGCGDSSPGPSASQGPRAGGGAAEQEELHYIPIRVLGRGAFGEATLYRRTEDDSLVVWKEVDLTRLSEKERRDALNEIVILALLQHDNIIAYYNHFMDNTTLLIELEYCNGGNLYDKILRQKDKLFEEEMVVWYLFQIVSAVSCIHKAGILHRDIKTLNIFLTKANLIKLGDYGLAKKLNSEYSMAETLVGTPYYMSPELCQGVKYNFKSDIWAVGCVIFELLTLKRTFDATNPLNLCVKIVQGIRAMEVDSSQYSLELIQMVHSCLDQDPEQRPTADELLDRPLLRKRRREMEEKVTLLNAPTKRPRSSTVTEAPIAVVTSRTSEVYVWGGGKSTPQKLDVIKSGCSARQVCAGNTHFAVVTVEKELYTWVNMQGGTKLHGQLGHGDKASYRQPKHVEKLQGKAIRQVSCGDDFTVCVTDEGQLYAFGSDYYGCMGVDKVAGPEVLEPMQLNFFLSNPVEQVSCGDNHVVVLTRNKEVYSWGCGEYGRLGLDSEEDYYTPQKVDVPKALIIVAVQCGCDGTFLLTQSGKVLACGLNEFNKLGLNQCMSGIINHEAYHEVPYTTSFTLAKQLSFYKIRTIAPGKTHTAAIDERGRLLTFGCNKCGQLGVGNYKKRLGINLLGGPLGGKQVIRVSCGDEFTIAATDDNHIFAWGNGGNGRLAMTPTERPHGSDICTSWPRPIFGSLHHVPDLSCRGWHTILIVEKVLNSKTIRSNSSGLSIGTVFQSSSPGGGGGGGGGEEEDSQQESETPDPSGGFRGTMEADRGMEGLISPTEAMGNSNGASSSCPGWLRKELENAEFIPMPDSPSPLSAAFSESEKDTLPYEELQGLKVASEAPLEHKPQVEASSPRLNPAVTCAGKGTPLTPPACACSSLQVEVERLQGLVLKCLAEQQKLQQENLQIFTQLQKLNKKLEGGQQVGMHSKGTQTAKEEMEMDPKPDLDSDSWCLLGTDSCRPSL
inactive: lapatinib -0.013 | pictilisib 0.039 | crizotinib 0.057 | [1] -0.092 | duvelisib 0.006 | gandotinib 0.108 | tozasertib 0.025 | doramapimod -0.033 | bafetinib 0.014 | [2] 0.019

NFATC2IP (UniProt Q8NCF5)
Sequence of UniProt Q8NCF5 (Q8NCF5 whole entry, looked up): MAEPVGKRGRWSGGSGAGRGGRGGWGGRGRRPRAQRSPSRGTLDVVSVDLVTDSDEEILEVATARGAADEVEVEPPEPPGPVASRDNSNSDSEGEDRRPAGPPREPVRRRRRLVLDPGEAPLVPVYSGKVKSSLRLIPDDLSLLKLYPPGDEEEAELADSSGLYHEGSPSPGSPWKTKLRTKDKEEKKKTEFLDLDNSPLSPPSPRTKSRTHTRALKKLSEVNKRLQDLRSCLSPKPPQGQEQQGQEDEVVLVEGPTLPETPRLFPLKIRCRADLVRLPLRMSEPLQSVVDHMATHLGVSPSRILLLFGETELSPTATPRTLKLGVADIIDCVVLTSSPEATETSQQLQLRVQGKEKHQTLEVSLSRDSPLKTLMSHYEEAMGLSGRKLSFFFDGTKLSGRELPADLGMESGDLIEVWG
inactive: lapatinib 0.002 | pictilisib -0.091 | crizotinib 0.027 | [1] 0.059 | duvelisib -0.067 | gandotinib 0.039 | tozasertib -0.035 | doramapimod 0.001 | bafetinib -0.169 | [2] -0.018

NPTN (UniProt Q9Y639)
inactive: lapatinib -0.057 | pictilisib -0.045 | crizotinib -0.058 | [1] -0.011 | duvelisib 0.049 | gandotinib 0.003 | tozasertib 0.007 | doramapimod 0.056 | bafetinib -0.029 | [2] 0.011

NEK7 (UniProt Q8TDX7)
inactive: lapatinib -0.035 | pictilisib -0.018 | crizotinib -0.045 | [1] -0.062 | duvelisib -0.026 | gandotinib -0.031 | tozasertib -0.022 | doramapimod 0.016 | bafetinib -0.026 | [2] 0.15

NAT1 (UniProt P18440)
inactive: lapatinib 0.026 | pictilisib 0.111 | crizotinib -0.227 | [1] -0.089 | duvelisib 0.006 | gandotinib 0.004 | tozasertib -0.048 | doramapimod 0.058 | bafetinib 0.006 | [2] 0.083

NBEAL2 (UniProt Q6ZNJ1)
inactive: lapatinib -0.065 | pictilisib -0.016 | crizotinib -0.069 | [1] -0.006 | duvelisib 0.04 | gandotinib -0.157 | tozasertib 0.02 | doramapimod 0.008 | bafetinib -0.056 | [2] 0.072
